The results in this text go back to PubChem BioAssay (NCATS).

Experiment [1] concerns the target Cellular tumor antigen p53 (Homo sapiens) (UniProt P04637). Put plainly: Primary qHTS for small molecule compounds that upregulate eGFP-tagged delta133p53alpha (in N-terminal) cells. (AID 2060322).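 For activation: cells pre-induced with doxycycline then dosed without doxycycline; series mostly up to about 56 µM; 0% = DMSO vehicle and 100% = reference activator.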 Note: nearly all actives have a fitted effect of over 75% in size. The note with it: NCI-H358 eGFP-delta133p53alpha fluorescence, 24 h; activation: stronger effect = higher value. The method, boiled down:
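NCI-H358 cells pre-induced 24 h with 10 ng/ml doxycycline for eGFP-delta133p53alpha, plated dox-free and exposed 24 h at 37C to titrated compounds. Fixed, Hoechst-stained; gated GFP peak intensity by laser scanning cytometry, normalized to DMSO (0%) and 57.5 uM 5-azacytidine (100%).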
On the technique in general: Quantitative high-throughput screening tests each substance at several concentrations.

Experiment [2] can be described thus: BET inhibitor-based combinations targeting novel dependencies in MECOM-rearranged (r) AML: SET-2 cell line (AID 2202231).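 For viability: plate controls were DMSO treated cells for no effect and wells without cells for full effect.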 Note: nearly all actives have a fitted effect of over 35% in size. The settings on record: SET-2 AML cells viability, CellTiter-Glo luminescence, 48 h; viability: stronger effect = lower value, concentration not given here. The gist of the method:
(§1)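 AML cell lines seeded at 500 cells/well, treated with 11-point dose curves for 48 h. Viability by CellTiter-Glo luminescence, normalised to DMSO and empty wells; activity expressed as AUC and per-cell-line Z-transformed AUC.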

Experiment [3] in a line: BET inhibitor-based combinations targeting novel dependencies in MECOM-rearranged (r) AML: OCI-AML3 cell line (AID 2202232). Note: nearly all actives have a fitted effect of over 35% in size. The note with it: Potency: OCI-AML3 viability. The method, boiled down: as §1
Experiment [4] in a line: BET inhibitor-based combinations targeting novel dependencies in MECOM-rearranged (r) AML: MV-4-11 cell line (AID 2202233). Note: nearly all actives have a fitted effect of over 45% in size. The gist of the method: (§2)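 Cells at 500/well were exposed for 48 hr to MIPE v5.0 drugs as 11-point dose curves. Viability was read by CellTiter-Glo luminescence and normalized to DMSO and empty-well controls. Activity was expressed as AUC and per-cell-line Z-AUC.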

Experiment [5] is described as follows: BET inhibitor-based combinations targeting novel dependencies in MECOM-rearranged (r) AML: HNT-34 cell line (AID 2202234). Note: nearly all actives have a fitted effect of over 35% in size. The method, boiled down:
as §2

Experiment [6] in a line: BET inhibitor-based combinations targeting novel dependencies in MECOM-rearranged (r) AML: UCSD-AML1 cell line (AID 2202235). Note: nearly all actives have a fitted effect of over 40% in size. The gist of the method: as §2
The nature of experiment [7]: BET inhibitor-based combinations targeting novel dependencies in MECOM-rearranged (r) AML: AML-191 cell line (AID 2202236; note: nearly all actives have a fitted effect of over 35% in size). The gist of the method: as §1
The nature of experiment [8]: BET inhibitor-based combinations targeting novel dependencies in MECOM-rearranged (r) AML: AML-194 cell line (AID 2202237; note: nearly all actives have a fitted effect of over 40% in size). The gist of the method: as §1

“And” between values parts separate entries of the source, which are not always exact repeats. Identical values can stand only once. Inconclusive results are not listed. A number with no mark means an inactive call. The source made the active and inactive calls. Calls come from the whole dose curve; as a rule, active = well fitted curve in the direction sought with a large enough effect; inconclusive = small, poorly fitted or top-dose-only effect, or another doubt; inactive = no such curve, though single readings can be large; an effect the other way counts as inactive or inconclusive.
Potency is the fitted concentration of half-maximal effect.

Chain of Cellular tumor antigen p53 (Homo sapiens) (P04637 whole entry, looked up): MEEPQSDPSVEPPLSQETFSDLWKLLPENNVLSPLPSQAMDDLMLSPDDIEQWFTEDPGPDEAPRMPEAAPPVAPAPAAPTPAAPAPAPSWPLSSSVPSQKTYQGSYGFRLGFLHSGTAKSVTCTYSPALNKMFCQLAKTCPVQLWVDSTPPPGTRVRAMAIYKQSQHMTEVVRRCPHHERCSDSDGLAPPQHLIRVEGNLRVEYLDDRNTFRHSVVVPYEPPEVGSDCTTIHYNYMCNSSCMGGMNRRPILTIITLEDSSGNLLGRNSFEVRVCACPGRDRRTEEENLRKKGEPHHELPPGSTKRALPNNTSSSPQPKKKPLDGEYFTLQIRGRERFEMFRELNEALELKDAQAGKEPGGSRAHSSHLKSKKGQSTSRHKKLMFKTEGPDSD

Turning to `CS(=O)(=O)Oc1ccc2c(NC(N)=O)c(C(=O)c3ccc(Cl)cc3Cl)oc2c1`, the activation in experiment [1] was -14%. Further, the viability in experiment [2] was 97.1%. Also, the Potency entry in experiment [3], in experiment [4], in experiment [5], in experiment [6], in experiment [7] and in experiment [8] was “inactive” throughout.
With `Cc1ccsc1C(=CCCN1CCC[C@@H](C(=O)O)C1)c1sccc1C`, the activation in experiment [1] is -19.8%. In addition, the viability in experiment [2] is 112%. For the same compound, the Potency in experiment [3] is 0.468 µM (active). In addition, the Potency result in experiment [4], in experiment [5], in experiment [6], in experiment [7] and in experiment [8] was “inactive” each time.
Regarding `OC(Cn1cncn1)(Cn1cncn1)c1ccc(F)cc1F`, the activation in experiment [1] is 6.21% and 14.6%. In experiment [2], the viability was 116%. Besides, the Potency result in experiment [3], in experiment [4], in experiment [5], in experiment [6], in experiment [7] and in experiment [8] was “inactive” throughout.
With `CCC(C)SSc1ncc[nH]1` (centres undefined), the activation in experiment [1] was -4.29%. Also, the Potency in experiment [2] was 11.8 µM (active); in experiment [3] it was 8.33 µM (active); in experiment [4], 2.63 µM (active); in experiment [5], 9.34 µM (active); in experiment [6] it was 7.42 µM (active); in experiment [7], 5.25 µM (active). The Potency in experiment [8] was 7.42 µM (active).
As to `CO[C@@H]1[C@@H](OC(N)=O)[C@@H](O)[C@H](Oc2ccc3c(O)c(NC(=O)c4ccc(O)c(CC=C(C)C)c4)c(=O)oc3c2C)OC1(C)C`, the activation in experiment [1] is -10.7% and -17.4%. Also, the viability in experiment [2] is 122%. In addition, the Potency entry in experiment [3], in experiment [4], in experiment [5], in experiment [6], in experiment [7] and in experiment [8] was “inactive” throughout.
In the case of `O=C(NCCCCN1CCOCC1)c1cc2ccccc2o1`, the activation in experiment [1] is 15.9%. The viability in experiment [2] is 111%. The Potency result in experiment [3], in experiment [4], in experiment [5], in experiment [6], in experiment [7] and in experiment [8] was “inactive” in each case.
With `COc1cc(C)c(Sc2cnc(NC(=O)c3ccc(CNC(C)C(C)(C)C)cc3)s2)cc1C(=O)N1CCN(C(C)=O)CC1` (centres undefined), the Potency was 43.2 µM (active) in experiment [1]; 23.5 µM (active) in experiment [2]; 14.8 µM (active) in experiment [3]; 4.17 µM (active) in experiment [4]; 16.6 µM (active) in experiment [5]; 14.8 µM (active) in experiment [6]. Besides, the Potency in experiment [7] was 14.8 µM (active); in experiment [8], 11.8 µM (active).
With `CC(C)[C@H](O)C(=O)N[C@@H](C)C(=O)N[C@@H]1C(=O)N(C)CCc2ccccc21`, the activation in experiment [1] is 28.1%. In experiment [2], the viability is 117%. Besides, the Potency entry in experiment [3], in experiment [4], in experiment [5], in experiment [6], in experiment [7] and in experiment [8] was “inactive” throughout.
As to `CN1C(C(=O)Nc2ccccn2)=C(O)c2sc(Cl)cc2S1(=O)=O`, the activation in experiment [1] was -22.9%. For the same compound, the viability in experiment [2] was 103%. Moreover, the Potency entry in experiment [3], in experiment [4], in experiment [5], in experiment [6], in experiment [7] and in experiment [8] was “inactive” each time.
For the compound `Cc1ccc(C(=O)Nc2ccc(CN3CCN(C)CC3)c(C(F)(F)F)c2)cc1C#Cc1cnc2cccnn12`, the Potency in experiment [1] was 7.69 µM (active) and 10.7 µM (active); in experiment [2], 7.42 µM (active); in experiment [3], 1.86 µM (active); in experiment [4] it was 0.0263 µM (active); in experiment [5] it was 0.0083 µM (active); in experiment [6], 2.63 µM (active). In addition, the Potency in experiment [7] is 0.934 µM (active); in experiment [8], 1.48 µM (active).
Turning to `O=C(O)c1cc(O)c2c(c1)C(=O)c1cccc(O)c1C2=O`, in experiment [1], the activation is -15.1%. Besides, the viability in experiment [2] is 115%. In experiment [3], the Potency is 5.9 µM (active). For the same compound, the Potency result in experiment [4], in experiment [5], in experiment [6], in experiment [7] and in experiment [8] was “inactive” in each case.
As for `N#Cc1ccnc(Nc2cc(C3CCN(C4COC4)CC3)cc(N3CCC(F)(F)C3)n2)c1`, the Potency in experiment [1] is 27.2 µM (active); in experiment [2], 3.72 µM (active); in experiment [3] it was 8.33 µM (active); in experiment [4] it was 0.235 µM (active); in experiment [5], 0.833 µM (active); in experiment [6], 2.95 µM (active). Besides, the Potency in experiment [7] is 2.95 µM (active); in experiment [8] it was 4.17 µM (active).
Turning to `COc1ccc(S(=O)(=O)Nc2cc(-c3c(O)ccc4ccccc34)c(O)c3ccccc23)cc1`, in experiment [1], the activation was 23.1%. The Potency in experiment [2] is 11.8 µM (active); in experiment [3], 2.63 µM (active); in experiment [4], 0.833 µM (active); in experiment [5] it was 1.66 µM (active); in experiment [6] it was 3.72 µM (active); in experiment [7], 1.86 µM (active). For the same compound, the Potency in experiment [8] is 1.66 µM (active).
Consider `O=C(NCCO[N+](=O)[O-])c1cccnc1`, for which the activation in experiment [1] was -0.853% and 0.837%. For the same compound, in experiment [2], the viability was 114%. The Potency entry in experiment [3], in experiment [5], in experiment [6], in experiment [7] and in experiment [8] was “inactive” in each case. Besides, the Potency in experiment [4] was 4.68 µM (active).
As to `CCCCCN=C(N)N/N=C/c1c[nH]c2ccc(OC)cc12`, the activation in experiment [1] was 9.6%. The Potency is 23.5 µM (active) in experiment [2]; 8.33 µM (active) in experiment [3]; 8.33 µM (active) in experiment [4]; 9.34 µM (active) in experiment [5]; 16.6 µM (active) in experiment [6]; 18.6 µM (active) in experiment [7]. Besides, the Potency in experiment [8] was 20.9 µM (active).
In the case of `N[C@@H](CC(=O)N1CCn2c(nnc2C(F)(F)F)C1)Cc1cc(F)c(F)cc1F`, the activation in experiment [1] is -12.2%. The viability in experiment [2] is 112%. Besides, the Potency result in experiment [3], in experiment [4], in experiment [5], in experiment [6], in experiment [7] and in experiment [8] was “inactive” in each case.
`O=C(CCCCCCC(=O)Nc1cccnc1)NO`: the activation in experiment [1] is 50.9%. The Potency is 5.25 µM (active) in experiment [2]; 5.9 µM (active) in experiment [3]; 2.35 µM (active) in experiment [4]; 4.68 µM (active) in experiment [5]; 7.42 µM (active) in experiment [6]; 3.32 µM (active) in experiment [7]. Further, the Potency in experiment [8] is 8.33 µM (active).
Turning to `c1cc(-c2cnn3cc(-c4ccc(OCCN5CCCCC5)cc4)cnc23)ccn1`, the activation in experiment [1] is 46.6%. For the same compound, the Potency is 8.33 µM (active) in experiment [2]; 8.33 µM (active) in experiment [3]; 0.0833 µM (active) in experiment [4]; 1.66 µM (active) in experiment [5]; 9.34 µM (active) in experiment [6]; 8.33 µM (active) in experiment [7]. Further, the Potency in experiment [8] was 9.34 µM (active).

A word on the viability: it is a read-out of living cells in per cent, often relative to untreated cells.
